Measured values published in PubChem BioAssay AID485270 (The Scripps Research Institute Molecular Screening Center, 2010).
Hit rate of the full screen: of about 330,000 compounds, about 5,800 (1.8%) were called active. No stated cut-off is given here; in the data, active means inhibition mostly above about 38% (no sharp cut-off); inactive means mostly below about 40%. Many of the other results were omitted from the sample, so actives are more common in it than they were.

What follows are compounds tested against Orexin/Hypocretin receptor type 1 (Homo sapiens) (UniProt O43613) (assay: antagonists of human orexin 1 receptor (OX1R) (AID 485270;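 further: 0% = agonist challenge alone and 100% = reference antagonist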)). Conditions: OX1R-expressing cells, FRET antagonist read-out; at 6.6 µM; hits give high values.
Sequence of Orexin/Hypocretin receptor type 1 (Homo sapiens) (O43613 whole entry, looked up): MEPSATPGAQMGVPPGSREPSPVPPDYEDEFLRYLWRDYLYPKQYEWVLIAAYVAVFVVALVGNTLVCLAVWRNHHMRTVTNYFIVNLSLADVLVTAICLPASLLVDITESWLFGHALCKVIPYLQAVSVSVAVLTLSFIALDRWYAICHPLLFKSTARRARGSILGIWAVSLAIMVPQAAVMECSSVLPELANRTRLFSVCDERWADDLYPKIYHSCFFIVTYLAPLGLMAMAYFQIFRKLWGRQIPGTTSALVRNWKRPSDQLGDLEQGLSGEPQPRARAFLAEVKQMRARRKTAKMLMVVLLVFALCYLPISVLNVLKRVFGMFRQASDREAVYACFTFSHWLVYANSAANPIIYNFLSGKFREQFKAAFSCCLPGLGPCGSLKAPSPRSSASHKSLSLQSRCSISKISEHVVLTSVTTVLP

inhibition, active:
Cc1ccc2c(c1)nnc1nnc(SCC(=O)O)n12 89.5%
O=C(N/N=C/c1sc(N2CCCCC2)nc1-c1cccs1)c1cccnc1 111%
Cc1noc(C)c1S(=O)(=O)N(CC(=O)NCc1ccc(Cl)cc1)c1ccc2c(c1)OCO2 80.7%
C/C(N)=C(/C#N)C(=O)COC(=O)c1cc(-c2ccc(C)cc2)nc2ccccc12 86.7%
O=C1c2ccccc2C(=O)c2c1cccc2N1CCN(CCO)CC1 56.4%
O=C(O)C1CCN(c2ccc([N+](=O)[O-])cc2[N+](=O)[O-])CC1 40.7%
Cc1ccc(S(=O)(=O)N2[C@@H](c3cccc4ccccc34)C(C(=O)O)=C[C@H]2C(C)(C)C)cc1 46.2%
CC1(C)CN(c2ccc(-c3ccnc4ncnn34)cc2)C1=O 41.3%
Cc1cccc(OP(=O)(Nc2c(C)n(C)n(-c3ccccc3)c2=O)Oc2cccc(C)c2)c1 61.5%
O=C(O)CCC(=O)Nc1nc2ccc([N+](=O)[O-])cc2s1 78.8%
COc1cnn(-c2ccc([N+](=O)[O-])cc2)c(=O)c1Cl 49.7%
CC(=O)N/N=C/c1cc2c(cc1[N+](=O)[O-])OCO2 98.3%
CC(=O)N(C1=C(Cl)C(=O)c2ccccc2C1=O)c1ccc(C(=O)O)cc1 39.2%
COc1ccc(OC)c(NC(=O)CN(C)CCOc2ccc(Br)cc2)c1 38.8%
COc1cc(NC(=O)c2ccccc2NS(=O)(=O)c2ccc(Cl)s2)cc(OC)c1 72.7%
O=C(OC1CCOC1=O)c1ccc(-c2nc3ccccc3s2)s1 (stereo not drawn) 119%
Cc1n[nH]c(=O)c2c(NC(=O)COC(=O)c3ncc(Cl)c(Cl)c3Cl)oc(C)c12 52.6%
CCOc1ccc(N2CC(C(=O)NCCN3C(=O)S/C(=C\c4cccnc4)C3=O)CC2=O)cc1 (stereo not drawn) 55.7%

inhibition, inactive:
O=C(N[C@H]1C/C=C\C(c2cccc(F)c2)N(Cc2ccccc2)C(=O)C1)OCC1c2ccccc2-c2ccccc21 (stereo partly drawn) 5.38%
O=C(COC(=O)CSc1ccccc1)Nc1ccc(F)cc1F 13.6%
O=[N+]([O-])c1ccc(NCCCO)c(C(F)(F)F)c1 28.9%
O=C(CSc1nc2ccccc2c(=O)n1Cc1ccc(F)cc1)NCC1CCCO1 (stereo not drawn) 4.49%
COc1cc(/C=C/C(=O)OCC(=O)NC2CC2)cc(OC)c1OC 3.2%
O=C(CCC(=O)c1cccs1)Nc1nc2ccccc2s1 6.48%
CN(CCC1CCOCC1)Cc1cn[nH]c1-c1ccc(-c2ccccc2)cc1 7.23%
O=C1OCCN1C(=O)[C@H]1[C@H](c2ccc(F)cc2)C(c2ccccc2)=NN1c1ccc(Br)cc1 7.86%
CCOC(=O)[C@@H]1[C@H]2COc3ccc(Br)cc3[C@H]2N2C(=O)N(c3ccc(C)cc3)C(=O)[C@@]12C 10.5%
CCc1ccc(C2C(C#N)=C(N)Oc3n[nH]c(CC(=O)OC)c32)cc1 (stereo not drawn) 1.71%
C=CC[C@@H](CC(=O)N[C@@H](CO)Cc1ccccc1)C(=O)N[C@H](COC(=O)[C@H](CC=C)CC(=O)OC(C)(C)C)Cc1ccccc1 3.4%
Cc1cccn2c(=O)c3cc(C(=O)NCC4CCCO4)c(=N)n(Cc4ccc(F)cc4)c3nc12 (stereo not drawn) 41.5%
COc1ccc(C(=O)NC2CC(C)(C)Cc3c2cnn3-c2ccccc2)c(OC)c1 (stereo not drawn) 34.6%
COc1ccc2[nH]c3c(c2c1)CCN1C(=O)C(CC(=O)NCc2cccc(C(F)(F)F)c2)C[C@H](C(=O)N2CCOCC2)[C@@]31C (stereo partly drawn) 13%
COCC(=O)N1CCc2ccc(NC(=O)c3ccccc3Cl)cc2C1 -9.22%
O=C(COc1ccc([N+](=O)[O-])cc1Cl)Nc1ccc2[nH]c(=O)[nH]c2c1 9.15%
Cc1c(NC(=O)CN(C)CC(=O)Nc2ccc(F)c(F)c2F)c(=O)n(-c2ccccc2)n1C 4.65%
Cc1cccc(N(CC(=O)N=Nc2c(O)[nH]c3ccccc23)S(C)(=O)=O)c1C 5.48%
Cc1ccc(C(=O)NNC(=O)c2ccc3c(c2)OCCO3)cc1 8.1%
COc1ccccc1N1CCN(S(=O)(=O)c2ccc(Cl)cc2)CC1 4.56%
CCOc1ccc(N2CC(C(=O)NCc3ccccn3)CC2=O)cc1 (stereo not drawn) 13.1%
CC(C)CC1(C)NC(=O)N(CC(=O)Nc2ccc3c(c2)OCCO3)C1=O (stereo not drawn) 5.05%
COCCCNC(=S)NC(=O)c1ccccc1 6.25%
COc1ccc(-c2c(C#Cc3ccsc3)c3cc(-c4ccc(CN5CCOCC5)cc4)ccc3n2C)cc1 8.67%
O=C(C[C@H]1C/C=C\C[C@@H](NC(=O)OCC2c3ccccc3-c3ccccc32)C(=O)O[C@@H](c2ccccc2)CNC1=O)N[C@H](CO)Cc1ccccc1 6.4%
N/C(=N\OC(=O)c1ccc2c(c1)OCO2)c1ccc(Br)cc1 10.9%
O=C(COC(=O)c1ccc(F)cc1)Nc1ccc2c(c1)OCO2 7.07%
CC(C)N(C(=O)[C@H]1C[C@H](CC(=O)NCCC2=CCCCC2)C(=O)N2CCc3c([nH]c4cc(CCC(=O)N(C)C)ccc34)[C@]12C)C(C)C 10.8%
Cc1cc(NC(=O)COc2ccc([N+](=O)[O-])cc2)no1 3.47%
O=C(COC(=O)C1CCCO1)Nc1nc(-c2ccc(F)cc2)cs1 (stereo not drawn) 5.35%
O=C(CN1C(=O)c2cccc3cccc1c23)Nc1ccccc1 26.3%
CCCCOc1ccc(C(=O)NCC(=O)OCC(=O)c2c(N)n(C)c(=O)n(C)c2=O)cc1 4.34%
COc1cccc(/C=N/Nc2ncc(C(F)(F)F)cc2Cl)c1O 9.55%
Cc1cc(/C=N/NC(=O)c2cccnc2)c(C)n1CC(C)C 3.61%
O=C(NCCC1=CCCCC1)c1ccc(-n2cncn2)cc1 2.77%
O=C(CSCc1ccccc1)Nc1ccccc1 4.92%
COc1ccc(Nc2oc(-c3ccccc3Cl)nc2C#N)cc1 29.4%
COC(=O)[C@]1(C)N[C@H](CN(C)C(=O)c2ccc(C(C)(C)C)cc2)[C@@H]2C(=O)N(C)C(=O)[C@@H]21 6.6%
O=C(O)C(NS(=O)(=O)c1cccc2nsnc12)c1ccccc1 (stereo not drawn) 40.5%
CC(=O)N1Cc2ccccc2CC1C(=O)O (stereo not drawn) 2.65%
COc1ccc(NC(=O)CNc2cc(S(=O)(=O)N3CCOCC3)ccc2N2CCOCC2)c(OC)c1 17.1%
COc1ccc(CCNC(=O)COC(=O)c2cnc(Cl)c(Cl)c2)cc1 8.28%
Cc1cc(C)c(C#N)c(SCc2ccccc2C(=O)O)n1 27.5%
COC(=O)c1ccc(C)c(NC(=O)Cn2c(C)csc2=O)c1 2.56%
CC(C)(C)c1ccc(C(=O)NCC(=O)OCN2C(=O)c3ccccc3C2=O)cc1 -0.82%
COc1ccc(-c2cc(C(=O)N(C)Cc3ccc(OC)c(OC)c3OC)c3ccccc3n2)cc1OC 39.4%
COc1ccc(CN2C(CC(=O)Nc3cccnc3)c3ccc(C(F)(F)F)cc3S2(=O)=O)cc1 (stereo not drawn) 12.3%
CC(OC(=O)c1cc2ccccc2[nH]1)C(=O)N(C)c1ccccc1 (stereo not drawn) 5.48%
CC(C)COc1ccc(C(=O)NNC(=O)CCC(=O)c2cccs2)cc1 2.01%
CCCN=C1N(C)C[C@@H]2[C@@H]3C(=O)N(Cc4ccccc4)C(=O)[C@@H]3[C@](C)(C(=O)OC)N12 3.52%
CC(=O)c1ccc(NC(=O)C2CCCN2S(=O)(=O)c2cccs2)cc1 (stereo not drawn) 12%
Cn1c(N)c(C(=O)COC(=O)c2cccc(S(=O)(=O)N3CCOCC3)c2)c(=O)n(C)c1=O 13.1%
Cc1ccc(OCC(=O)Nc2ccccc2C(=O)NC2CC2)cc1 7.7%
O=C(CN1C(=O)NC2(CCCCCCC2)C1=O)NCc1ccc(F)cc1 8.6%
CCCSc1ccc([C@H]2N[C@@](Cc3ccccc3)(C(=O)OC)[C@H]3C(=O)N(C)C(=O)[C@@H]23)cc1 8.14%
COc1cccc(NC(=O)CN(C)C(=O)Cc2ccc(Cl)cc2Cl)c1 17.8%
CSc1nsc(NC(=O)Nc2ccccc2)n1 19.6%
O=C(COc1ccc(F)cc1Br)NCC1COc2ccccc2O1 (stereo not drawn) 7.79%
Cc1ccc(/C=N/NC(=O)c2cc3ccccc3cc2O)o1 22.1%
Cc1ccc(CCNC(=O)c2ccc3nc4ccccc4c(=O)n3c2)cc1 -3.55%
O=C(COC(=O)Cc1ccc([N+](=O)[O-])cc1)NC1CCCCCC1 2.43%
Cc1ccc2c(c1)C1C[N+](C)(CC(=O)c3ccccc3)CCC1N2C(=O)c1ccccc1Cl (stereo not drawn) 7.24%
Cc1c(NC(=S)Nc2ccccc2)c(=O)n(-c2ccccc2)n1C 6.12%
NCCN1CCN2C(=O)CN(C(=O)c3ccccc3)CC12 (stereo not drawn) 6.95%
Cc1noc(C)c1S(=O)(=O)N(C)C[C@H]1Oc2c(NC(=O)Nc3ccc4c(c3)OCO4)cccc2C(=O)N([C@H](C)CO)C[C@@H]1C 2.76%
CNC(=O)CN1C(=O)NC(c2ccccc2)(c2ccccc2)C1=O 27%
O=C(O)c1ccc(NS(=O)(=O)c2ccc3c(c2)C(=O)c2cc(S(=O)(=O)Nc4ccc(C(=O)O)cc4)ccc2-3)cc1 18.6%
CCOC(=O)C1CCN(c2ccc(C(=O)O)cc2[N+](=O)[O-])CC1 57.8%
Cc1nnc2n1N=C(c1ccccc1)CS2 -1.51%
Cc1ccc(NC(=O)C2CC2)cc1S(=O)(=O)N1CCOCC1 5.49%
